# Data reported in PubChem BioAssay AID1822 (The Scripps Research Institute Molecular Screening Center, 2009).
# Hit rate of the full screen: of about 290,000 compounds, about 3,500 (1.2%) were called active. This excerpt belongs to a sample that is enriched for actives. Values without a mark were called inactive.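 Rule for the calls: active = inhibition above the campaign mean inhibition over all tested compounds plus 3 SD (cut at about 28% in these data); inactive = the rest.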
# Tested on: M18 aspartyl aminopeptidase (Plasmodium falciparum 3D7)
# Assay: PfM18AAP inhibitors, malaria aminopeptidase, primary screen, biochemical, QFRET, recombinant enzyme (AID 1822);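 note: 0% = plate median of test compound wells and 100% = 2 mM ZnCl2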
# Conditions: H-Glu-NHMec fluorogenic cleavage, at 7.35 µM, hits give high values
row,Structure (SMILES),inhibition
1,O=C(Nc1cccnc1Cl)c1cc(-c2cccc(Cl)c2)on1,-1.19%
2,CCSc1nc2sc3c(c2c(=O)[nH]1)CC(C)(C)OC3,-5.01%
3,CN(C)S(=O)(=O)c1cccc(NC(=S)N/N=C/C(=O)c2ccccc2)c1,29.6% (active)
4,COc1ccc(C(=O)NCc2nnc(SCC(=O)NC3=NCCS3)n2C)cc1,-2.4%
5,CCOC(=O)C1(Cc2cccc(OC)c2)CCCN(C(=O)CCSC)C1 (stereo unspecified),-2.88%
6,O=C(O)c1cccc(N2C(=O)Nc3ccccc3N2O)c1,-0.41%
7,COC(=O)NNC1=CC(=O)CC(C)(C)C1,9.27%
8,CC(=O)C(C)n1cnc2scc(-c3ccc(C)cc3)c2c1=O (stereo unspecified),0.85%
9,CCn1c(SCC(=O)N/N=C/c2ccncc2)nc2ccccc21,-5.49%
10,COc1cc(C2/C(=C(\O)c3ccc4c(c3)CC(C)O4)C(=O)C(=O)N2Cc2ccco2)ccc1O (stereo unspecified),45.6% (active)
11,O=C(NC(=S)N1CCCCC1c1cccnc1)c1ccccc1 (stereo unspecified),4.53%
12,Cc1c(OC(C)C(=O)NCC2CCC(C(=O)O)CC2)ccc2c1oc(=O)c1ccccc12 (stereo unspecified),5.1%
13,CCOc1ccc(-n2c(O)c(/C=N/Nc3nc(C)cc(C)n3)c3ccccc3c2=O)cc1,26.7%
14,O=C1C2C3C=CC(C4CC34)C2C(=O)N1/N=C/c1ccc(-c2ccccc2[N+](=O)[O-])o1 (stereo unspecified),-5.14%
15,O=C(Nc1ccccc1)c1ccco1,2.58%
16,COc1cc(C)c(C)cc1S(=O)(=O)N1CCCc2ccccc21,-5.85%
17,Cc1[nH][nH]c(=O)c1N=Nc1ccccc1,-5.94%
18,Cc1ccc(N2C(=O)C3C4C=CC(CC4)C3C2=O)cc1Br (stereo unspecified),-1.4%
19,Cc1cc([N+](=O)[O-])c(-c2ccc(/C=N/n3cnnc3)o2)cc1Cl,40.4% (active)
20,CN1/C(=C\C=C2\N=C(c3ccc(F)cc3)OC2=O)C(C)(C)c2ccccc21,-0.7%
21,COc1cc(/C=N/Nc2nc3ccccc3s2)ccc1O,4.41%
22,N#Cc1ccc(C(c2nnnn2CCc2ccccc2)N2CCCCCC2)cc1 (stereo unspecified),-9.05%
23,Cc1cc2nc3c(=O)n(Cc4ccccc4)c(=O)[nH]c3nc2cc1N,33.3% (active)
24,COc1cc(SC#N)ccc1N=Cc1c(C)[nH]n(-c2ccc(C)cc2)c1=O,-5.1%

row,Structure (SMILES),inhibition
1,CC1CN(C(=O)CCC(=O)NCCCN2CCC(Cc3ccccc3)CC2)c2cc(Cl)ccc2O1 (stereo unspecified),-5.3%
2,CC1(C(=O)N/N=C/c2cc3c(cc2Br)OCO3)CC1(Br)Br (stereo unspecified),7.28%
3,c1ccc2c(c1)OCC(c1nn3cnnc3s1)O2 (stereo unspecified),55.2% (active)
4,COC(=O)c1c(C)oc2ccc(N(C(=O)Oc3ccccc3)S(=O)(=O)c3ccccc3)cc12,-12.4%
5,CCn1c(CNS(=O)(=O)c2ccc(Cl)cc2)n[nH]c1=S,31.8% (active)
6,Cc1ccc(Cc2cnc(NC(=O)/C(C#N)=C/c3ccc(-c4cccc([N+](=O)[O-])c4)o3)s2)cc1,1.04%
7,CCCc1nc2ccccc2c(=O)n1/N=C/c1ccc(O)c(O)c1,53.2% (active)
8,Oc1ccc(N2CCN(C(=S)NCc3ccccc3)CC2)cc1,36.6% (active)
9,O=C(c1ccncc1)c1ccc([N+](=O)[O-])cc1,-0.4%
10,Cc1onc(C(=O)Nc2ccc3c(c2)OCO3)c1[N+](=O)[O-],-1.41%
11,CN(C)c1ccnc2sc(C(=O)c3ccccc3)c(N)c12,1.38%
12,COC(=O)[C@@H]1CCCN1C(=O)c1cc(COc2cccc3cccnc23)on1,3.55%
13,CCN(CC)S(=O)(=O)c1cc([N+](=O)[O-])ccc1N=Nc1c(O)n(C)c2ccccc12,-3.78%
14,Oc1ccc(Cl)cc1/C=N/c1nc2ccccc2[nH]1,0.82%
15,CC(C)N1CCC(N2CCN(Cc3cccnc3)CC2CCO)CC1 (stereo unspecified),4.35%
16,CCOC(=O)[C@@H]1[C@H]2COc3cc(OC)ccc3[C@@H]2N2C(=O)N(c3cccc(C)c3)C(=O)[C@@]12C,-13.2%
17,CC(=O)N1CCN(CC(c2ccccc2)c2ccccc2)CC1,-8.35%
18,O=C(CSc1n[nH]c(-c2cccnc2)n1)Nc1ccnc2ccccc12,-2.9%
19,O=C(Nc1ccncc1)c1ccc([N+](=O)[O-])cc1Cl,8.21%
20,COc1cccc(CN2CCN(Cc3ccc4cccc(F)c4n3)CC2CCO)c1 (stereo unspecified),2.05%
21,Cc1cc(NC(=O)CSc2nnc(-c3ccc(Cl)s3)o2)no1,21.4%
22,CC(=O)Nc1ccc(S(=O)(=O)Oc2ccc(Br)cc2C(=S)N2CCOCC2)cc1,20.7%
23,COc1ccccc1/C=N\Nc1cc(C)nc(-n2nc(C)cc2C)n1,4.17%
24,O=C(C[n+]1ccc2c(c1)nnn2-c1ccccc1)c1ccc(Cl)cc1,0%

row,Structure (SMILES),inhibition
1,O=C(NC1CCCC1)C(c1ccc(Cl)cc1)N(C(=O)c1csnn1)C1CC1 (stereo unspecified),-2%
2,COc1ccc([N+](=O)[O-])cc1-c1nc2ccccc2nc1-c1ccccc1,0.66%
3,Cn1cccc1C(=O)N1CCc2ccccc2C1,-5%
4,CCOC(=O)c1sc(/N=C/C2=C(O)CC(C)(C)CC2=O)c(C(=O)OCC)c1C,-7.73%
5,CCC(C)C(=O)Nc1ccccc1N1CCN(c2ccc(F)cc2)CC1 (stereo unspecified),4%
6,Cc1csc(NC(=O)Nc2ccccc2[N+](=O)[O-])n1,9.93%
7,CC1CCN(C(=O)c2ccc3c(=O)n4c(nc3c2)CCCCC4)CC1,-5.35%
8,Cc1ccc(-c2noc(CC(c3ccccc3)c3ccccc3)n2)cc1,34.4% (active)
9,CCOC(=O)c1c(-c2ccccc2)oc2ccc(OCC(N)=O)cc12,4.97%
10,COc1ccc(C)cc1Nc1nc(C)nc2c1oc1ccccc12,2.6%
11,CC(=O)Nc1ccc(N2CCOCC2)c(C(=O)Nc2cccc(C)c2)c1,4.11%
12,CCCc1cc(=O)n2[nH]c(C)c(-c3ccc(Cl)cc3)c2n1,-3.86%
13,CC(C)c1ccc(NC(=S)NNc2ccc(Cl)c(C(=O)O)c2)cc1,39.9% (active)
14,Cc1cccc(N(Cc2ccccc2)C(=O)c2ccccc2F)c1,0.68%
15,Cc1ccc(NNC(=O)c2cccs2)cc1Cl,28.9% (active)
16,O=C(CSc1ncn[nH]1)NCc1ccc2c(c1)OCO2,5.91%
17,COc1ccc(N(Cc2cc3ccc(C)cc3[nH]c2=O)S(=O)(=O)c2ccccc2)cc1,6.49%
18,COc1cccc(/C=N/Nc2ccc(Cl)nn2)c1,18.6%
19,CC(C)OCCCNC(=O)CN1C(=O)/C(=C/c2ccccc2F)Oc2ccccc21,-19.2%
20,Cc1cc(N2CCN(c3ccccc3)CC2)nc(N2CCOCC2)n1,-12.7%
21,O=c1[nH]c2ccccc2n2c(-c3ccccc3)nnc12,33.2% (active)
22,S=C(c1ccc(-c2ccccc2)o1)N1CCCCC1,30.8% (active)
23,O=C1CSC(=S)N1/N=C/c1ccc(O)c([N+](=O)[O-])c1,39.1% (active)
24,Cc1ccc2nc(-c3cccc(Br)c3)cc(C(=O)Nn3cnnc3)c2c1,60.7% (active)

row,Structure (SMILES),inhibition
1,COc1ccc(N2CCN(c3ccc([N+](=O)[O-])cc3Cl)CC2)cc1,-8.52%
2,CCOc1ccc(CCNC(=O)CCc2nnc3ccc(N4CCCC4)nn23)cc1OCC,-5.76%
3,CC(OC(=O)c1ccc2noc(-c3ccccc3)c2c1)C(N)=O (stereo unspecified),31.9% (active)
4,CCCCN1C(=O)C(C)=C(C)C1OCCc1ccc(OC)c(OC)c1 (stereo unspecified),-8.94%
5,CCOC(=O)C1CCCN(S(=O)(=O)c2ccc3c(c2)C(C)(C)C(=O)N3C)C1 (stereo unspecified),7.85%
6,CCN(CC)CCCNC(=O)c1cc2c(=O)[nH]c3ccc(C)cc3c2s1,0.43%
7,O=C(NCCCn1ccnc1)c1cc(-c2ccccc2)on1,-9.41%
8,CCc1ccc(-c2cc3c(=O)n(CC(=O)NCCCN4CCN(Cc5ccccc5)CC4)nc(C)n3n2)cc1,-0.45%
9,CC(=O)c1ccc(-c2ccc(Cn3c(C)nc4cc(N)c(C)nc43)cc2)cc1,-5.95%
10,CCn1ccnc1CNC(=O)CC1C(=O)NCCN1CCCc1ccccc1 (stereo unspecified),7.75%
11,O=c1cc(Cl)c2ccccc2n1-c1ccccc1,1.05%
12,O=[N+]([O-])c1cccc(S(=O)(=O)NCc2ccccn2)c1,-8.77%
13,O=C(Nc1ccc(F)cc1)C1CCCN(S(=O)(=O)c2ccc(-n3cnnn3)cc2)C1 (stereo unspecified),-11.3%
14,CCOCCCNC(=O)c1ccc(CS(=O)(=O)c2cccc(C(F)(F)F)c2)o1,78.5% (active)
15,COc1ccc(Br)cc1/C=N/n1c(C)nnc1C,0.59%
16,CC(=O)NS(=O)(=O)c1ccc2c(c1)Cc1cc(S(=O)(=O)NC(C)=O)ccc1-2,10.3%
17,Cc1cc(NC(=O)CCC(=O)N(Cc2ccccc2)C(C(=O)NC2CCCC2)c2ccc(C)o2)no1 (stereo unspecified),8.33%
18,CCn1c(SCC(=O)Nc2ccc(Br)cc2)nc2sc3c(c2c1=O)CCN(C)C3,7.65%
19,COc1cc(CN2CCCN(C)CC2)c([N+](=O)[O-])cc1OC,13.4%
20,COc1ccc(C(=O)Nc2c(N)nc(SCC(=O)Nc3ccc(C(C)=O)cc3)[nH]c2=O)cc1,7.68%
21,O=C(c1cc2cc(Br)cc(Br)c2oc1=O)N1CCOCC1,-1.08%
22,CCS(=O)(=O)Nc1ccc(C(=O)NCCSc2ccccc2)cc1,-4.1%
23,CCOc1cc(NC(=O)c2cnccn2)c(OCC)cc1NC(=O)c1ccc(C)cc1,5.95%
24,COc1cc(Br)cc(/C=N/c2ncn[nH]2)c1O,61.7% (active)
